p53 reactivator = qHTS assay for re-activators of p53 using a Luc reporter | hit rate 0.063% among 320,000 | AID 504706, 2011 | H1299 p53-A138V BP100-luciferase reporter, luminescence, 24 h | Potency, µM (top dose mostly 92.2 µM), actives largely listed as activators; note: nearly all actives have a fitted effect of over 45% in size
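H1299 (p53-null), stable ts p53-A138V + BP100-Luc; 1000 cells/well, Opti-MEM/10% FBS; cpd 4 pt, 1:5; 24 h, 37 deg C, 5% CO2; detection reagent 10 min RT; luminescence.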
ELG1 repair inh = qHTS screen for small molecules that inhibit ELG1-dependent DNA repair in human embryonic kidney (HEK293T) cells expressing luciferase-tagged ELG1. HEK293T ELG1-luciferase reporter, luminescence, 16 h; DNA damage induced by 5-fluorouridine. Potency, µM (doses to about 46.1 µM), most hits filed as inhibitors. hit rate 2.3% among 330,000; note: nearly all actives have a fitted effect of over 55% in size
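Overnight (16 hr) co-exposure of 2,000 cells/well to 5-fluorouridine and compound at 37 °C preceded detection. Luciferase was quantified via ONE-Glo luminescence; loss of signal denotes inhibition.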
SW480 rerep = A quantitative high throughput screen for small molecules that induce DNA re-replication in SW480 colon adenocarcinoma cells | SW480 DNA re-replication, Hoechst DNA content imaging, 48 h | Potency, µM (doses to about 46.1 µM), hits mostly activators | hit rate 1.8% among 340,000 | AID 624297, 2012; note: nearly all actives have a fitted effect of over 55% in size
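Quantitative HTS format with DMSO vehicle controls; 48 hr drug incubation at 37 C, then 40 min Hoechst staining and scanning imager measurement at 405 nm excitation.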
A-T KAP1 phos = qHTS Assay for Identifying a Potential Treatment of Ataxia-Telangiectasia. F2112 A-T fibroblasts, KAP-1 phosphorylation AlphaLISA; neocarzinostatin DNA damage 30 min before lysis. Potency, µM (top dose mostly 57.5 µM), actives largely listed as activators. hit rate 0.19% among 320,000; note: nearly all actives have a fitted effect of over 45% in size
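hTERT-immortalized A-T patient fibroblasts (F2112), 500 cells/well in OPTI-MEM, 1% FBS, got compounds for 60 min, then NCS for 30 min at 37C. Lysates were then assayed for phospho-KAP-1 by AlphaLISA (anti-pKAP1 donor, anti-KAP1 acceptor beads), 6 hr at 25C.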
ELG1 genotoxic = qHTS screen for small molecules that induce genotoxicity in human embryonic kidney (HEK293T) cells expressing luciferase-tagged ELG1 | AID 504466, 2011 | HEK293T ELG1-luciferase reporter, luminescence, 16 h | hit rate 1.3% among 330,000 | Potency, µM (series often up to 46 µM), hits mostly activators; note: nearly all actives have a fitted effect of over 60% in size
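16 hr compound incubation (37 °C, 5% CO2) of HEK293T cells carrying luciferase-tagged ELG1; luciferase then measured by ONE-Glo luminescence after 30 min at RT.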
MCF10A rereplic = A quantitative high throughput screen for small molecules that induce DNA re-replication in MCF 10a normal breast cells; MCF 10A DNA re-replication, Hoechst nuclear intensity, 48 h; Potency, µM (top dose mostly 46.1 µM), most hits filed as activators; hit rate 2.9% among 350,000; note: nearly all actives have a fitted effect of over 50% in size
Large screens that a line does not name were inactive. This is a sample that favours compounds with a hit; in the whole collection about 7.1% have one here. Calls come from the whole dose curve; as a rule, active = well fitted curve in the direction sought with a large enough effect; inconclusive = small, poorly fitted or top-dose-only effect, or another doubt; inactive = no such curve, though single readings can be large; an effect the other way counts as inactive or inconclusive.

CCCCN(CC)S(=O)(=O)c1ccc(C(=O)N=c2sc3cc(NC(C)=O)ccc3n2C)cc1	ELG1 repair inh inconclusive, SW480 rerep 7.31µM, MCF10A rereplic 10.3µM
O=C(Nc1ccc([N+](=O)[O-])cc1)Nc1ccon1	SW480 rerep inconclusive, MCF10A rereplic 5.8µM
O=C(COC(=O)c1cc(Br)ccc1O)c1ccc(F)cc1	MCF10A rereplic inconclusive
Cc1ccc(C)c(CN2CCC(CNC(=O)Nc3ccc(F)c(Cl)c3)CC2)c1	SW480 rerep 18µM, MCF10A rereplic 26µM
CC(C)(C)c1ccc(OCC(=O)NNC(=S)NC(=O)c2ccccc2[N+](=O)[O-])c(Br)c1	SW480 rerep inconclusive, MCF10A rereplic 21µM
O=C(CCOc1ccccc1)Nc1ccc(S(=O)(=O)Nc2ncccn2)cc1	none
CCOc1ccc2[nH]c3c(NCCO)ncnc3c2c1	none
Cc1ccccc1CS(=O)(=O)c1cnc2ccccc2n1	ELG1 repair inh inconclusive, SW480 rerep inconclusive, MCF10A rereplic 18µM
CN(C)S(=O)(=O)c1cccc(NC(=O)CN2C(=O)NC(Cc3ccccc3)C2=O)c1 (stereo unspecified)	none
COc1ccc(NC(=O)NCCCCc2ccccc2)cc1	none
CCN(CC)S(=O)(=O)c1ccc(OC)c(NC(=O)C2CC(=O)N(c3ccc4c(c3)OCCO4)C2)c1 (stereo unspecified)	ELG1 repair inh inconclusive
C(=N\NCc1ccccc1)/c1ccc2nccnc2c1	ELG1 repair inh inconclusive, ELG1 genotoxic inconclusive
Cn1c(=O)n(CCc2ccccc2)c(=O)c2c1nc1n2CCN1Cc1ccco1	ELG1 repair inh 21µM
CC(C)(C)OC(=O)C[C@@H]1C/C=C\C[C@@H](CC(=O)NCCO)C(=O)NC[C@H](c2ccccc2)OC1=O	ELG1 repair inh inconclusive
CNC(=O)NC(=O)CN1C(=O)NC2(CCOc3ccccc32)C1=O (stereo unspecified)	none
COc1ccc(C(C)=O)cc1CC(=O)Nc1ccccc1-c1ccccc1	ELG1 repair inh 11.6µM
CC(=O)Nc1ccc(N(CC(=O)NC2CCCCC2)C(=O)Cn2nnc(-c3ccccc3)n2)cc1	none
Cn1c(CN2CCCCC2)nc2cc(NC(=O)c3ccc(Cl)cc3)ccc21	SW480 rerep inconclusive, MCF10A rereplic 23µM
Cc1cc(C)n2nc(C(=O)NCCc3ccccc3)nc2n1	ELG1 repair inh inconclusive, ELG1 genotoxic 23µM
O=C(NCc1cccs1)c1cc2c(s1)CCCC2	p53 reactivator inconclusive, ELG1 repair inh inconclusive, ELG1 genotoxic 21µM
C=C1C(=O)C=C[C@]2(C)C[C@@H]3OC(=O)[C@](C)(O)[C@H]3C[C@@H]12	ELG1 repair inh inconclusive, SW480 rerep inconclusive, MCF10A rereplic 6.5µM
COc1cc(-c2noc(C)c2C#CC2(O)CCCCC2)cc(OC)c1OC	ELG1 repair inh inconclusive
CN(C)S(=O)(=O)c1cccc(N=C2SCCN2Cc2ccccc2)c1	ELG1 repair inh 18µM, SW480 rerep inconclusive
COc1ccccc1C(=O)/C=C/c1ccc(N2CCCCC2)c([N+](=O)[O-])c1	p53 reactivator inconclusive, ELG1 repair inh inconclusive, SW480 rerep 18.4µM, ELG1 genotoxic inconclusive, MCF10A rereplic 6.51µM
COc1ccccc1OCCNC(=O)c1ccc2c(c1)CCC2	p53 reactivator inconclusive, ELG1 repair inh inconclusive, ELG1 genotoxic 13µM
O=C(COC(=O)c1nc(Cl)ccc1Cl)NC1CCCCC1	none
COc1ccc(/C=N/NC(=O)c2cccc(NC(=O)c3ccccc3Cl)c2)cc1OC	MCF10A rereplic inconclusive
CCn1c(SCc2nc3ccccc3c(=O)[nH]2)nc2ccccc2c1=O	none
Cc1ccc(C(=O)N/C(=C\c2ccccc2)C(=O)NCCN2CCOCC2)cc1	none
CN(C)CCCn1c(-c2ccccc2)nc(=S)c2c1CCCC2	SW480 rerep 3.3µM
CCCC(=O)NC(c1ccc(OC)cc1)c1c(O)ccc2ccccc12 (stereo unspecified)	ELG1 repair inh inconclusive, SW480 rerep 21µM, MCF10A rereplic 3.7µM
S=C(NCCN1CCCCC1)Nc1ccc(Br)cc1	SW480 rerep 16µM
CC(C)CC(=O)Nc1cc2nn(-c3ccccc3)nc2cc1Cl	p53 reactivator inconclusive, ELG1 repair inh inconclusive, ELG1 genotoxic 4.61µM
COc1cc2nc(SCC(=O)c3ccc(Br)cc3)n3nc(C)nc3c2cc1OC	ELG1 repair inh 4.1µM
COc1ccc(S(=O)(=O)N2CCC(C(=O)N(C)Cc3ccc(C)o3)CC2)cc1OC	ELG1 repair inh 16µM
C=CCOc1c(Br)cc(/C=C2\SC(=Nc3ccccc3)NC2=O)cc1OC	ELG1 repair inh inconclusive, MCF10A rereplic inconclusive
COc1ccc(NS(=O)(=O)c2cn(C)cn2)c(OC)c1	MCF10A rereplic inconclusive
O=C1CCCCN1CCCC(=O)N1CCCC(Nc2ccccc2)C1 (stereo unspecified)	none
CC1N(C(=O)N2CCOCC2)CCN1S(=O)(=O)c1ccc(Cl)cc1 (stereo unspecified)	none
CN(C)CCCNc1cc(-c2ccccc2)nc2cc(-c3cccc(F)c3)nn12	ELG1 repair inh inconclusive, SW480 rerep inconclusive, MCF10A rereplic 21µM (no result: p53 reactivator)
COc1cccc(CN(C)CC(=O)Nc2sc3c(c2C#N)CCC3)c1OC	ELG1 repair inh 12µM
Cc1ccc(-n2c(C)c3c(C)nnc(C)c3c2C)cc1N	none
Cc1ccc2nc(-c3cccc(N)c3)oc2c1	p53 reactivator inconclusive, ELG1 repair inh inconclusive, ELG1 genotoxic 1.64µM
CCOC(=O)c1sc2nc(C)nc(N3CCCCC3C)c2c1C (stereo unspecified)	ELG1 repair inh inconclusive, A-T KAP1 phos inconclusive, MCF10A rereplic 18µM
Cc1ccc2c(c1)cc(CN(Cc1ccc3c(c1)OCO3)C(=O)c1cnccn1)c1nnnn12	none
CCn1c(CNS(=O)(=O)c2ccc(Br)cc2)n[nH]c1=S	SW480 rerep inconclusive

Compound activity deposited in PubChem by National Center for Advancing Translational Sciences (NCATS).
